Results: PubChem BioAssay

assay: DUSP6 inhibitors restoring Erk phosphorylation by chemical complementation, primary imaging in DUSP6-transfected HeLa (AID 609); conditions: HeLa MKP-3 transfected, phospho-Erk imaging KS statistic; measured here: nuclear pErk red intensity z-score; at 10 µM; stronger effect = higher value; cells stimulated with TPA for 15 min

SMILES | z-score
CCN1CCc2c(C#N)c(N3CCCCC3)nc(N3CCOCC3)c2C1 | 1.09
CC(NC(=O)Nc1nnc(C(F)(F)F)s1)(C(F)(F)F)C(F)(F)F | 0.273
O=c1[nH]c2sc3c(c2c(=O)n1Cc1ccccc1)CCC3 | -0.051
CC1(C)Cc2c(C#N)c(OCC(=O)c3ccccc3)nc(-c3ccoc3)c2CO1 | -0.876
O=c1[nH]c2cnccc2n1-c1ccccc1 | -1.07
O=C(c1cc(N2CCCCC2)nc2ccccc12)N1CCOCC1 | 1.42
CC(C)(C)NC(=O)/C=N/O | 0.222
COc1cc(N2CCCC2)c(OC)cc1/C=c1/sc2nc3ccccc3n2c1=O | -0.774
COc1cccc(C(=O)OC2CCCN(C)C2)c1 (centres undefined) | 0.0712
N#Cc1nc(-c2cccs2)oc1NCc1ccccc1Cl | 1.6
Cc1cc(=O)oc(C)c1C(=O)n1nc(C)c2c1C[C@@H]1[C@H]2C1(C)C | -1.17
Brc1ccc2c(c1)CNc1c(ncnc1N1CCOCC1)O2 | 1.59
CCOC(=O)NC1(C(F)(F)F)C(=O)NC(C)=C1C#N (centres undefined) | 0.321
COCc1n[nH]c(=S)n1-c1cccc2ccccc12 | 0.964
OC1(C2(O)CC(c3ccccc3)ON2)CCCCC1 (centres undefined) | -1.51
CC(C)Cc1nc(N2CCN(C(=O)Cc3ccccc3)CC2)c(C#N)c2c1COC(C)(C)C2 | -0.136
CCCCCNc1nc(N2CCCC2)c2c(c1C#N)CCN(C)C2 | -0.491
O=c1c(-c2ccc(Cl)cc2)[n+]([O-])c2ccccc2n1O | 0.573
COc1ccccc1C1/C(=C(/O)c2ccc(OC(C)C)cc2)C(=O)C(=O)N1c1cc(C)on1 (centres undefined) | -0.964
